This note sets out measurements from ChEMBL document CHEMBL1157539, “Thousands of chemical starting points for antimalarial lead identification” (Nature, 2010).

Assay type in all cases: functional
Experiment [1] relates to Plasmodium falciparum. The experiment in a line: GSK_TCMDC: Inhibition of Plasmodium falciparum 3D7 in whole red blood cells, using parasite LDH activity as an index of growth. Test compounds present at 2uM.
Experiment [2] has as its system Plasmodium falciparum. The experiment in a line: GSK_TCMDC: Inhibition of Plasmodium falciparum Dd2 in whole red blood cells, using parasite LDH activity as an index of growth. Test compounds present at 2uM.
For the next experiment, the system named is HepG2. In words: GSK_TCMDC: Percent inhibition of human HepG2 cell line. Test compounds present at 10uM.

Residues, ends and D or L forms follow the SMILES beside them. *: point of attachment. Boc = CC(C)(C)OC(=O)*

For the compound `Cc1sc2ncnc(Sc3nnc(N)s3)c2c1C`, the Inhibition – broadly, the percentage by which the read-out fell short of the control – with Plasmodium falciparum [1] stood at 100%; in the experiment with Plasmodium falciparum [2], 100%; in the experiment with HepG2 it was 9%.
`CC(C)C(C(=O)n1cc2c(ccc3nc(N)nc(N)c32)n1)C(C)C`: the figures for the Inhibition in the experiment with Plasmodium falciparum [1], in the experiment on Plasmodium falciparum [2] and with HepG2 were 98%, 49% and 58%, respectively.
Turning to `COc1cccc(NC(=O)Cn2c(C)c(C(=O)C(F)(F)F)c3ccccc32)c1`, the Inhibition with Plasmodium falciparum [1] was 97%; in the experiment with Plasmodium falciparum [2] it was 94%; in the experiment on HepG2 it was 2%.
For `COC(=O)c1c(C#N)c(OC)cc(O)c1CSC[C@H](Nc1nc(-c2ccc([N+](=O)[O-])cc2)cs1)C(=O)NCCN1CCCCC1`, the Inhibition is listed as 85% in the experiment on Plasmodium falciparum [1], 88% in the experiment with Plasmodium falciparum [2] and 5% in the experiment on HepG2.
Consider `Cc1sc(C)c(CNCCCNc2cc(=O)c3ccccc3[nH]2)c1Br.Cl`, for which the Inhibition worked out at 93% with Plasmodium falciparum [1], 15% in the experiment on Plasmodium falciparum [2] and 0% in the experiment on HepG2.
Take `COc1ccc(CN(C)CCCOc2ccc(NC(=O)c3cccc4c(=O)c5cccc(F)c5[nH]c34)cc2)cc1OC`: the Inhibition in the experiment with Plasmodium falciparum [1] is recorded as 100%; in the experiment on Plasmodium falciparum [2], 96%; in the experiment on HepG2, 6%.
Regarding `CCOCCCNc1ncc(-c2ccsc2)c(-c2nc(C)cs2)n1`, the Inhibition in the experiment on Plasmodium falciparum [1] was 89%; with Plasmodium falciparum [2] it was 83%; in the experiment with HepG2, 0%.
Regarding `O=C(O)C(F)(F)F.c1ccc(CCNCc2cccc(-c3ccccc3CNCc3ccc4c(c3)OCO4)c2)nc1`, the Inhibition in the experiment on Plasmodium falciparum [1] is reported as 90%; in the experiment on Plasmodium falciparum [2], 80%; in the experiment on HepG2, 41%.
For the compound `COc1ccc(Cc2c(C)nc3nc(N)nc(N)c3c2C)cc1OC.Cl`, the Inhibition amounted to 93% in the experiment on Plasmodium falciparum [1], 0% in the experiment with Plasmodium falciparum [2] and 66% with HepG2.
Consider `Cc1nc(N)nc(N)c1-c1ccc(Cl)cc1`, for which the Inhibition in the experiment with Plasmodium falciparum [1] is 96%; in the experiment with Plasmodium falciparum [2], 0%; in the experiment with HepG2 it was 15%.
Turning to `CCOc1cc(C(C)C)ccc1C1CCN(CCCCNC(=O)c2ccc(NC(=O)c3ccc(Cl)cc3)cc2)CC1`, the Inhibition with Plasmodium falciparum [1] turned out to be 100%; with Plasmodium falciparum [2], 98%; in the experiment on HepG2, 32%.
For `O=C(c1cc2c(s1)-c1cccc(Cl)c1SC2)N1CCN(c2ccncc2)CC1` the same measures were 94%, 36% and 45%.
Consider `Nc1nccc2ccc(-c3ccc4nccn4c3)cc12.O=C(O)C(F)(F)F`, for which the figures for the Inhibition in the experiment on Plasmodium falciparum [1], in the experiment with Plasmodium falciparum [2] and with HepG2 were 100%, 100% and 15%, respectively.
In the case of `Cc1ccc(C(=O)NC2CCN(CCNC(=O)Nc3cc(C)nc4ccccc34)CC2)cc1`, the Inhibition with Plasmodium falciparum [1] came to 98%; with Plasmodium falciparum [2], 76%; with HepG2 it was 0%.
Regarding `COc1cc2nc(NCCc3ccccc3)nc(NCc3nccs3)c2cc1OC`, the values for the Inhibition in the experiment with Plasmodium falciparum [1], with Plasmodium falciparum [2] and in the experiment on HepG2 were 99%, 93% and 1%, respectively.
Consider `O=C(Nc1ccc(F)cc1)NC1CCN(CCCCCNC(=O)C2CC2c2ccc(Cl)c(Cl)c2)CC1` (stereo not drawn), for which the Inhibition in the experiment on Plasmodium falciparum [1] came to 100%; in the experiment with Plasmodium falciparum [2], 20%; in the experiment on HepG2, 46%.
The like results for `CCN(CC)CCCC(C)Nc1c2ccccc2nc2ccc3ccccc3c12.Cl` (stereo not drawn) were, in that order, 100%, 89% and 24%.
`COc1ccc2nccc([C@@H](O)CN3CCC(NCCNc4cccc(F)c4)CC3)c2c1.CS(=O)(=O)O`: the Inhibition in the experiment on Plasmodium falciparum [1] worked out at 98%; with Plasmodium falciparum [2], 73%; with HepG2, 11%.
Regarding `COc1cc2cc(-c3nc4ccccc4[nH]3)c(N)nc2cc1OC.Cl`, the Inhibition in the experiment on Plasmodium falciparum [1] is listed as 100%; in the experiment with Plasmodium falciparum [2], 100%; with HepG2, 91%.
In the case of `Cc1cccc(Nc2nc(NCCCCN)nc3cc[nH]c(=O)c23)c1.O=C(O)C(F)(F)F`, the values for the Inhibition in the experiment with Plasmodium falciparum [1], with Plasmodium falciparum [2] and in the experiment on HepG2 were 98%, 97% and 34%, respectively.
Regarding `O=C(Nc1ccc(Cl)cc1)N[C@H]1CCN(Cc2ccc(OCCCN3CCCCC3)cc2)C1`, the Inhibition in the experiment on Plasmodium falciparum [1] stood at 100%; with Plasmodium falciparum [2] it was 0%; with HepG2 it was 29%.
The like results for `NS(=O)(=O)CCc1cccc(Nc2nccc(-c3c(-c4cccc(NC(=O)c5c(F)cccc5F)c4)nn4ccccc34)n2)c1` were, in that order, 98%, 97% and 84%.
Consider `Cc1ccc2[nH]c(-c3cc(-c4ccc(OCc5ccccc5)cc4)cnc3N)nc2c1.O=C(O)C(F)(F)F`, for which the Inhibition in the experiment with Plasmodium falciparum [1] is 91%; in the experiment with Plasmodium falciparum [2] it was 87%; in the experiment on HepG2, 33%.
Regarding `Cn1c(NC(=O)C2CCC(CNC(=O)c3ccc(O)c(-c4ccc(Cl)c(Cl)c4)c3)CC2)nc2ccccc21` (stereo not drawn), the Inhibition in the experiment with Plasmodium falciparum [1] amounted to 99%; with Plasmodium falciparum [2], 100%; with HepG2 it was 40%.
As to `O=C(Nc1n[nH]c2nc(-c3ccco3)c(Br)cc12)c1ccc(CN2CCCC2)cc1.O=C(O)C(O)C(O)C(=O)O`, the Inhibition in the experiment on Plasmodium falciparum [1] was found to be 100%; in the experiment on Plasmodium falciparum [2], 53%; in the experiment on HepG2 it was 1%.
`Cc1cc(NC(=O)Nc2ccc3ncccc3c2)c2ccccc2n1`: the Inhibition in the experiment with Plasmodium falciparum [1] is given as 93%; with Plasmodium falciparum [2] it was 27%; in the experiment with HepG2 it was 6%.
Consider `Clc1cccc(-c2nc(Nc3ccnc(-c4ccc(CN5CCOCC5)cc4)c3)c3ccccc3n2)c1`, for which the Inhibition in the experiment with Plasmodium falciparum [1] was 100%; in the experiment on Plasmodium falciparum [2], 65%; in the experiment on HepG2, 8%.
For the compound `COC(=O)CC[C@H](NC(=O)[C@H](C)NC(=O)OC(C)(C)C)C(=O)OC` (Boc-Ala-Glu(OMe)-OMe), the Inhibition is 95% in the experiment on Plasmodium falciparum [1], 0% in the experiment on Plasmodium falciparum [2] and 12% in the experiment on HepG2.
On to `Cc1ccc(CN2CCCN(Cc3cccc(NC(=O)c4cc5ccccc5s4)c3)CC2)cc1C.O=C(O)C(F)(F)F`, for which the Inhibition was 92% in the experiment with Plasmodium falciparum [1], 33% with Plasmodium falciparum [2] and 44% with HepG2.
As for `COc1ccc2ncc(F)c(CCN3CC(O)C(CNCc4ccc5ccccc5c4)C3)c2n1.Cl` (stereo not drawn), the Inhibition stood at 100% with Plasmodium falciparum [1], 78% in the experiment on Plasmodium falciparum [2] and 57% in the experiment with HepG2.
Turning to `CC(C)Sc1nc2c(c(=O)n1Cc1ccco1)C1(CCCCC1)Cc1ccccc1-2`, the Inhibition in the experiment with Plasmodium falciparum [1] was 100%; in the experiment on Plasmodium falciparum [2], 99%; in the experiment on HepG2, 10%.
